Shown are actives, neighbours in structure and some others; about 2.7% of the full set was active somewhere.
PP5 inh – inhibitors of human protein phosphatase 5 (PP5). P53041. purified PP5c, OMFP substrate fluorescence. inhibition, % at 6.7 µM. 320,000 tested, 0.18% active. AID 1987;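 active means inhibition above the campaign's mean inhibition across all tested compounds plus 3 SD, cut at about 9.5% in these data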;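 further: 0% = DMSO only and 100% = 100 µM cantharidin control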
ANO1 block – mouse TMEM16A channel inhibition, primary screen; AID 588511; Q8BHY3; normalized B-score (activity score, 25-100; higher = stronger inhibition) at 10 µM; 310,000 tested, 1.2% active; HEK293 TMEM16A/YFP iodide influx fluorescence, ionomycin;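 active means ratio plate-corrected score three or more library SD toward inhibition, starting fluorescence score within five deviations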;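 further: score derived from kinetic fluorescence span divided by baseline fluorescence per well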
Target sequence (Q8BHY3 whole entry, looked up): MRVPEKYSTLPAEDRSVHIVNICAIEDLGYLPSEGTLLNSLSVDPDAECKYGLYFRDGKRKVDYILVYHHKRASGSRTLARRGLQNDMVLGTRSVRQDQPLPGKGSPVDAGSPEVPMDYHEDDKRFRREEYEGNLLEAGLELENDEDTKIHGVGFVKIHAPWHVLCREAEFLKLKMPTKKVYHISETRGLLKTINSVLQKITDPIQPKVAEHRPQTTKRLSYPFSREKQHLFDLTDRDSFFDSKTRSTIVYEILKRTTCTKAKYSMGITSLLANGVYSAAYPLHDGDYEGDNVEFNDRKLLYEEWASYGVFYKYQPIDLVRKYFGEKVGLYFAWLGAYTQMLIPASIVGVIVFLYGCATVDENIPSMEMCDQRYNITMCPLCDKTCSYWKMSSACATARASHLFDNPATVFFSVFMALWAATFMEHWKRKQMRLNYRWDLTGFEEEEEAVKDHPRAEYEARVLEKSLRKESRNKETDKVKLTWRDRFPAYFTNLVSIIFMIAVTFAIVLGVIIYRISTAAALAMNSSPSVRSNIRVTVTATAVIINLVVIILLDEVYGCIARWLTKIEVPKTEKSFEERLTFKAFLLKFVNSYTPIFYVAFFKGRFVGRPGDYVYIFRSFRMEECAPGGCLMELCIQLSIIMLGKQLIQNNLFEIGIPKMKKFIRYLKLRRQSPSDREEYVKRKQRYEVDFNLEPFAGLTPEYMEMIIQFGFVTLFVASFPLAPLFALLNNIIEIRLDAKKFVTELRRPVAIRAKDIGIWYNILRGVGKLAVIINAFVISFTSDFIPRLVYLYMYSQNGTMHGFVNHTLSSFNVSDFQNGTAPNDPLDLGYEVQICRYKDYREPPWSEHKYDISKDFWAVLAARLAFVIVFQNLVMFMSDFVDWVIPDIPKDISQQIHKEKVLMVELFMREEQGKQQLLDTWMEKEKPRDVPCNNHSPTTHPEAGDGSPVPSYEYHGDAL
ANO1 activ – activates or potentiates the mouse TMEM16A chloride channel. Q8BHY3. HEK293 TMEM16A/YFP-H148Q/I152L, iodide quench fluorescence; stronger effect = lower value. B-score at 10 µM. 340,000 tested, 0.3% active;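 active means fluorescence-ratio B-score plate-corrected deviation score at least 3 library SD below zero, with starting fluorescence score within 5 deviations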;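 further: channel opened by trigger with iodide after compound preincubation; score built on the fluorescence ratio of max minus min over baseline; more negative score means more quench and so TMEM16A activation or potentiation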
PREPL inh – inhibits the human prolyl oligopeptidase-like enzyme; Q4J6C6; AID 2751; recombinant PREPL, fluorescence polarization activity-based probe; 320,000 tested, 0.68% active; inhibition, % at 5.96 µM;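 further: 0% = enzyme with DMSO and 100% = wells lacking enzyme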
PP1 counter – blocks human PP1-alpha phosphatase, a PP5 counter-screen; P62136; purified PP1alpha, OMFP fluorescence; inhibition, % at 6.7 µM; 320,000 tested, 0.9% active; AID 2235;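 active means inhibition above the mean inhibition of all tested compounds plus 3 SD, computed separately for each screening campaign, cut at about 15% in these data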
FID counter – displaces DNA intercalator in HCV helicase counter-screen. 290,000 tested, 0.17% active. DNA fluorescent intercalator displacement, fluorescence. AID 1845. inhibition, % at 7.9 µM; in the data active means inhibition above about 37%;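 further: 0% = vehicle and 100% = reference compound; higher means more ethidium bromide displaced from hairpin DNA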
PREPL confirm – human PREPL inhibition, confirmation | inhibition, % at 5.96 µM | recombinant PREPL, fluorescence polarization activity probe | shares compounds with PREPL inh | 2,000 tested, 67% active;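 further: 0% = protein with DMSO and 100% = wells lacking protein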
Starred values were filed as active, the others as inactive; i = inactive; / = no result given. Unless noted, no stated cut-off is given here; in the data, active means inhibition above about 43%; inactive means the rest.

SMILES | PP5 inh | ANO1 block | ANO1 activ | PREPL inh | PP1 counter | FID counter | PREPL confirm
O=C1c2ccccc2C(=O)c2c1cccc2N1CCCC1 | 5.7 | i | i | 37.5 | 0.4 | 10.0 | /
COc1ccc(CC2(CO)CCN(Cc3cnn(-c4ccccc4)c3)CC2)cc1 | -0.9 | i | i | 2.5 | -1.6 | 19.7 | /
COc1ccc(-c2nc(CN3CCN(c4ccccc4OC)CC3)c(C)o2)cc1 | 1.5 | i | i | 19.4 | -1.4 | -3.1 | /
COc1cc2c(C#N)c(N3CCN(C)CC3)nc(N)c2c(N)n1 | 8.0 | i | i | 45.4* | -1.6 | 10.6 | 33.8
COc1ccc(-c2ccc(C#N)c(SCC(=O)OCc3ccccc3)n2)cc1OC | 4.3 | i | i | 57.5* | -2.7 | -6.1 | 15.6
CCCCC(=O)/C=C/n1c(=S)oc2ccccc21 | -1.1 | i | i | 0.5 | -3.7 | -3.7 | /
Cc1ccsc1/C=N/N=C1\C(=O)Nc2ccccc21 | 3.2 | i | i | 52.9* | -2.6 | -0.9 | 51.6*
Cc1csc(NC(=O)c2cc3ccccc3o2)n1 | -0.9 | / | i | 1.5 | -1.4 | / | /
CCc1c(C)nc2cc(-c3ccc(OC)c(OC)c3)nn2c1N1CCCC1 | 3.5 | i | i | 45.3* | 2.2 | -26.4 | 38.1
CCOC(=O)C1(CCOc2ccccc2)CCN(Cc2cc(OC)ccc2OC)CC1 | 3.7 | i | i | 49.8* | 4.1 | 8.7 | 38.5
O=c1ccn(Cc2ccccc2)c(SCc2ccccc2)n1 | / | / | i | / | / | / | /
Cc1cccc(OCC(=O)Nc2ccc(N3CCN(C(=O)c4ccco4)CC3)cc2)c1 | 1.5 | i | i | 54.6* | 0.0 | -33.9 | 50.5*
CCOC(=O)N1CCN(c2ncnc3c2[nH]c2ccc(OC)cc23)CC1 | 3.5 | i | i | 18.6 | -1.1 | -8.6 | /
COc1ccc(N2CCN(CCC(O)c3ccc4ccccc4c3)CC2)cc1 (stereo not drawn) | 2.0 | i | i | 70.5* | 2.0 | 20.3 | 68.1*
Cc1cc(N2CCN(C)CC2)nc2ccc(NC(=S)N3CCN(c4cccc(Cl)c4)CC3)cc12 | -0.1 | i | i | 47.1* | 0.5 | -3.7 | 32.7
COc1ccc(C(=O)Nc2ccc3nc(N4CCN(C)CC4)cc(C)c3c2)c(OC)c1 | 1.0 | i | i | 48.4* | -1.3 | 10.9 | 42.8
Cc1cc(C)cc(OCC(O)CN2CCN(C(=O)c3ccco3)CC2)c1 (stereo not drawn) | 1.7 | i | i | -1.2 | -1.9 | -21.9 | /
COc1cccc(-c2c(C(=O)N/N=C/c3ccncc3)nnn2-c2nonc2N)c1 | -1.0 | i | i | 10.0 | -3.5 | -22.5 | /
CCOc1ccc2c(c1)sc1nc(C(=O)OC)cc(=O)n12 | -0.6 | i | i | 8.3 | -2.7 | 0.3 | /
Cc1ccc(OCC(=O)Nc2ccc(N3CCN(C(=O)c4ccco4)CC3)cc2)cc1C | 2.0 | i | i | 51.7* | 8.3 | -25.4 | 56.5*
O=C(CNC(=O)c1ccc(Cl)cc1)OCn1nnc2ccccc2c1=O | -0.6 | / | i | -3.1 | -5.3 | / | /
C#CCOCCOCCOCCNc1nc(N2CCN(C(=O)C(Cc3cc4ccccc4[nH]3)n3cc(C(N)C(C)CC)nn3)CC2)nc(N2CCN(C(=O)C(Cc3cc4ccccc4[nH]3)n3cc(C(N)C(C)CC)nn3)CC2)n1 (stereo not drawn) | 3.7 | i | i | 49.5* | 27.2* | 38.4* | 62.0*
N#CC1(Cc2ccc([N+](=O)[O-])cc2)c2ccccc2C=CN1C(=O)c1ccccc1 (stereo not drawn) | 2.5 | i | i | -15.9 | 0.0 | -3.5 | /
COc1ccc2oc(C(=O)OCC(=O)NC3CCCCC3)c(C)c2c1 | 1.6 | i | i | 16.7 | -2.2 | / | /
Cc1cccc(C)c1OCCSc1nc2ccccc2n1CC(=O)O | 3.8 | i | i | -12.4 | -1.2 | -35.8 | /
SMILES | PP5 inh | ANO1 block | ANO1 activ | PREPL inh | PP1 counter | FID counter | PREPL confirm
N#Cc1cc(C#N)c(SCC(=O)N2CC(=O)Nc3ccccc32)nc1N | 0.8 | / | i | 46.2* | 0.0 | / | 37.9
O=C(Cc1ccc(Cl)cc1)Nc1ccc(N2CCN(C(=O)c3ccco3)CC2)cc1 | 1.5 | i | i | 47.3* | 5.9 | -25.6 | 52.9*
FC(F)(F)c1cnc(N2CCN(C(=S)NCc3ccccc3)CC2)c(Cl)c1 | 5.2 | i | i | -10.9 | -0.3 | -21.9 | /
O=C(Cn1c(O)c(/C=C2\C=Nc3ccc(Br)cc32)sc1=O)N1CCCC1 | 4.8 | i | i | 43.1* | 2.9 | 6.1 | 36.4
O=C(O)c1ccc(N=Cc2c(O)ccc3ccccc23)cc1 | -0.3 | i | i | 5.0 | 9.6 | 0.2 | /
CC(=O)NCCC(=O)Nc1cc(S(=O)(=O)N2CCCCC2)ccc1Oc1ccccc1 | 0.3 | i | i | 5.8 | -3.1 | -40.9 | /
CC(C)c1ccc(CNc2ccc(N3CCOCC3)cc2)cc1 | 3.1 | i | i | 51.8* | 6.6 | -1.9 | 55.3*
C#CCOCCOCCOCCNc1nc(N2CCN(C(=O)[C@H](CCCCN)n3cc([C@@H](N)C(C)CC)nn3)CC2)nc(N2CCN(C(=O)[C@H](Cc3cc4ccccc4[nH]3)n3cc([C@@H](N)C(C)CC)nn3)CC2)n1 (stereo partly drawn) | / | / | i | 57.1* | / | / | 53.2*
COc1cc(C#Cc2c(-c3cncn3C)n(C)c3ccc(-c4ccc(CN5CCOCC5)cc4)cc23)cc(OC)c1 | / | / | i | 45.3* | / | / | 29.3
C[C@@H](C(=O)NC1CCN(Cc2ccccc2)CC1)N1C(=O)N2CCc3c([nH]c4ccccc34)[C@@]2(C)C1=O | 2.8 | i | i | 16.2 | -3.0 | 12.4 | /
Oc1nc(Nc2cccc(Cl)c2)sc1/C=C1\C=Nc2ccccc21 | 5.5 | i | i | 55.9* | 4.8 | 10.0 | 64.3*
Oc1cc(Nc2ccncc2)cc2cccnc12 | / | / | i | 46.5* | / | / | 51.0*
CN(C)c1ccc(NC(=O)c2cccc(C(=O)Nc3ccc(N(C)C)cc3)n2)cc1 | 2.1 | i | i | 72.3* | 3.8 | -16.9 | 70.5*
COc1cc(-c2nc3c[n+](CC(=O)c4ccccc4)ccc3n2C)cc(OC)c1OC | -0.1 | i | i | 52.7* | -2.0 | 5.8 | 20.8
